Gli-Sufu block: Gli-Sufu pathway antagonism. AID 588413. Sufu-KO-LIGHT fibroblasts, Gli luciferase reporter luminescence. actives 0.74% (n = 340,000). inhibition, % at 5 µM;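 active means inhibition above about 55%, limit read from the data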;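 further: 0% = DMSO-treated cells and 100% = wells with medium but no cells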
LRH-1 inv ag: NR5A2 inverse agonism in reporter assay. O00482. HEK293T StAR-luciferase reporter, LRH-1 transfected, 24 h. inhibition, % at 3.6 µM. actives 0.13% (n = 360,000);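 active means inhibition above the mean inhibition of all tested compounds plus 3 SD, cut at about 73% in these data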;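 further: 0% = DMSO wells and 100% = reporter-only cells lacking LRH-1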
Target sequence (O00482 whole entry, looked up): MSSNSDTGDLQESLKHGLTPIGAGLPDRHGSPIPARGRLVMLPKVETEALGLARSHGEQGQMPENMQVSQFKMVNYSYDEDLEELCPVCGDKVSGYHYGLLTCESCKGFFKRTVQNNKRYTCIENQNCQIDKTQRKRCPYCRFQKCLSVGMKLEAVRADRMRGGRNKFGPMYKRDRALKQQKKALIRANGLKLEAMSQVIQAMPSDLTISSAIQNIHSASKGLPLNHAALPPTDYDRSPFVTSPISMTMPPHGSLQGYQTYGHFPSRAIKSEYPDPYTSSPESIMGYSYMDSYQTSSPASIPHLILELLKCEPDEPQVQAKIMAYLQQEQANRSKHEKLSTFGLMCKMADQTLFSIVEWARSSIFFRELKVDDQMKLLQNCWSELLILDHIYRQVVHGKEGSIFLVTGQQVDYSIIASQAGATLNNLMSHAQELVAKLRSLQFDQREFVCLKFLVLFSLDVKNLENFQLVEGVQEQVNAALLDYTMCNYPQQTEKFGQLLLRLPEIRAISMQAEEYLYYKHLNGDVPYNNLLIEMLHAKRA
NR2F2 inh: blocks human COUP-TFII nuclear receptor; P24468; HEK293T NGFI-A luciferase reporter, luminescence; inhibition, % at 8.6 µM; actives 0.7% (n = 370,000);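 active means inhibition above a per-plate cutoff, mean inhibition of test wells between control levels plus 3 SD, cut at about 38% in these data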;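 further: cells cotransfected with COUP-TFII expression vector driving the NGFI-A reporter; 0% = median of COUP-TF2 test wells and 100% = reporter-only cells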
NCOA1 inh: human NCOA1 inhibition | HEK293 GAL4-SRC1 luciferase reporter, luminescence | Q15788 | inhibition, % at 3.6 µM | actives 0.12% (n = 360,000);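 active means inhibition above the campaign mean plus 3 SD, with each screening campaign given its own cutoff, cut at about 60% in these data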;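 further: 0% = DMSO treated cells and 100% = gossypol at 36 µM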
NCOA2 inhibitor: human SRC2 (NCOA2) inhibition | Q15596 | actives 0.17% (n = 370,000) | HEK293 GAL4-SRC2 luciferase reporter, luminescence | inhibition, % at 9 µM;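 active means inhibition above the mean inhibition of all tested compounds plus 3 SD, set per campaign, cut at about 52% in these data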;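 further: 0% = DMSO treated cells and 100% = cells given Gossypol at 36 µM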
SRC3 inh: inhibitors of human steroid receptor coactivator 3 (SRC3). Q9Y6Q9. HEK293 GAL4-SRC3 luciferase reporter, luminescence. inhibition, % at 3.6 µM. actives 0.17% (n = 360,000). AID 588352;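 active means inhibition above a per-campaign cutoff, the mean of all compounds plus 3 SD, cut at about 60% in these data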;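 further: 0% = DMSO-treated cells and 100% = gossypol-treated cells at 36 µM; higher means less SRC3-driven luciferase light from the GAL4 reporter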
VP16 Luc counter: inhibits VP16 reporter, flagging COUP-TFII antagonist hits | inhibition, % at 8.5 µM | actives 25% (n = 2,500) | HEK293 Gal4-VP16 luciferase reporter, luminescence | shares compounds with NR2F2 inh | AID 687007; in the data active means inhibition above about 13%
COUP-TFII conf: COUP-TFII (NR2F2) inhibition, confirmation assay | shares compounds with NR2F2 inh | AID 687008 | inhibition, % at 8.5 µM | actives 45% (n = 2,500) | HEK293 NGFI-A luciferase reporter, luminescence;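 active means mean inhibition over three repeats above a set limit taken from the earlier primary screen, cut at about 38% in these data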;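 further: 100% = cells given the luciferase reporter alone without the COUP-TF2 vector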
Active calls of the source: *; x = no result shown; ! = repeats disagree. Compounds with a hit are over-represented: about 1.3% of the library has one in this group of screens.

SMILES	Gli-Sufu block	LRH-1 inv ag	NR2F2 inh	NCOA1 inh	NCOA2 inhibitor	SRC3 inh	VP16 Luc counter	COUP-TFII conf
Cc1cc(C(=O)NCC2COc3ccccc3O2)c2ccccc2n1 (stereo not drawn)	7.4	-3.6	38.3*	9.8	-19.1	18.6	4.4	4.7
O=C(Cc1ccc(NC(=O)C2CCCN(C(=O)c3ccccc3)C2)cc1)Nc1cccc(C(=O)N2CCCCC2)c1 (stereo not drawn)	x	x	-20.8	x	15.2	x	x	x
Cn1nc(CC(=O)N2CCN(c3ccccc3)CC2)c2ccccc2c1=O	8.3	-7.0	8.4	-3.0	-1.2	4.3	x	x
CC(=O)Nc1cc2nc3ccccc3oc-2cc1=O	x	x	10.1	x	-29.0	x	x	x
Cc1ccc(NCC(=O)Nc2cccc(F)c2)cc1S(=O)(=O)N1CCCCCC1	-2.9	20.3	46.3*	11.2	37.8	12.6	-4.4	7.4
CCOC(=O)c1c(C)[nH]c(C(=O)OCC(=O)Nc2sccc2C(N)=O)c1C	51.0	-1.3	52.2*	62.1*	21.0	31.3	-34.5	44.9*
Cc1cc(/C=C2\SC(=O)N(C)C2=O)c(C)n1-c1ccc(O)cc1	13.1	9.5	50.3*	24.7	4.4	4.6	-78.0	23.1
Cc1cc(C(=O)CN2C(=O)NC(C)(c3ccccc3)C2=O)c(C)n1CC1CCCO1 (stereo not drawn)	-4.2	1.4	x	0.8	x	0.0	x	x
COc1ccc2c(c1)N=C(c1[nH]c3ccccc3c1CCN1C(=O)c3ccccc3C1=O)[C@]2(O)CCN1C(=O)c2ccccc2C1=O	x	x	0.4	x	x	x	x	x
Cc1ccc(NS(=O)(=O)c2ccc(C(=O)NC3CCN(Cc4ccccc4)CC3)cc2)cc1	15.3	38.3	63.9*	31.4	-1.4	21.5	1.0	49.5*
Cc1cc(N2CCN(C(c3ccccc3)c3ccccc3)CC2)n2ncnc2n1	7.6	-13.4	-15.2	-3.4	-18.5	11.6	x	x
CN(C)c1ccc(C=c2c3ccccc3n3c2c2c([n+]3C)CCCC2)cc1	88.8*	93.9*	87.5*	68.9*	-17.9	79.1*	28.1*	82.0*
COC(=O)C1CN(Cc2cn(Cc3ccc(F)cc3)nn2)CCS(=O)(=O)N1Cc1ccccc1 (stereo not drawn)	x	x	-1.9	x	-1.0	x	x	x
Cc1cc(N2CCN(S(=O)(=O)c3ccc(Cl)cc3)CC2)c2ccccc2n1	32.9	-2.5	40.9*	-4.3	16.8	10.7	-1.3	13.7
NC1=C(Cl)C(=O)c2ccc(S(N)(=O)=O)cc2C1=O	88.9*	94.8*	85.5*	90.0*	80.0*	90.0*	92.2*	97.2*
CCC(=O)Nc1cc2nn(-c3ccc(OC)cc3)nc2cc1C	-52.6	-77.2	-52.1	-103.4	-65.3	-104.8	x	x
O=C(NCCc1ccccc1F)c1ccc2c(c1)OCCO2	69.0*	63.8	96.2*	76.0*	90.5*	73.8*	63.1*	83.7*
CC(=O)N1c2ccccc2C(C)=NCC1C(=O)NC1CCCCC1 (stereo not drawn)	x	x	2.8	x	-3.4	x	x	x
COC(=O)[C@]1(C#N)CC(=O)N(CC(C)C)[C@@H]1c1ccccc1	x	x	-23.2	x	-8.3	x	x	x
c1ccc2c(c1)CCN(c1ncnc3c1[nH]c1ccccc13)C2	78.6*	46.2	70.9*	22.8	36.1	31.8	3.5	75.7*
Cc1ccc2nc(NC(=O)CSCC(=O)OCC(=O)c3ccccc3)sc2c1	42.8	53.4	77.2*	29.5	73.3*	54.6	79.1*	59.5*
Cc1ccc(NC(=O)C(C)c2cccc(C(=O)c3ccccc3)c2)cc1O (stereo not drawn)	41.3	27.9	48.0*	4.2	0.4	14.5	8.7	33.3
Cc1ccccc1C(=O)N1CCN(c2ccc(NC(=O)CSc3ccc(Cl)cc3)cc2)CC1	-3.3	7.1	53.8*	25.3	38.3	32.6	0.4	56.9*
CCCCNc1cccc2c1S(=O)(=O)N[C@H](Cc1ccccc1)CO2	x	x	3.4	x	20.4	x	x	x
COc1ccc(CNC(=O)c2cc(-c3ccccc3)c(N3CCOCC3)s2)cc1OC	x	x	11.0	x	15.2	x	x	x
SMILES	Gli-Sufu block	LRH-1 inv ag	NR2F2 inh	NCOA1 inh	NCOA2 inhibitor	SRC3 inh	VP16 Luc counter	COUP-TFII conf
COc1ccc(NC(=O)Nc2ccc3c(c2)C(=O)N([C@H](C)CO)C[C@H](C)[C@H](CN(C)C)OCCCC[C@@H](C)O3)cc1	x	x	5.0	x	-22.8	x	x	x
CN(C)[C@@H]1CCN(c2ccc3c(c2)OCCCN(C2CC2)S3(=O)=O)C1	x	x	-10.3	x	-13.9	x	x	x
C[C@@H]1CN([C@H](C)CO)C(=O)CCCn2cc(nn2)CO[C@H]1CN(C)C(=O)Oc1ccccc1	x	x	-14.3	x	6.9	x	x	x
CCn1cc(C(=O)NC2CCCc3c2cnn3-c2cccc(C)c2C)cn1 (stereo not drawn)	x	-1.4	63.5*	-25.6	12.6	-111.1	-4.1	50.0*
COC(=O)C1=C(C)N(C)C(=NCc2ccccc2)NC1CCc1ccccc1 (stereo not drawn)	x	x	6.7	x	-1.0	x	x	x
COc1ccc(Nc2nc(N3CCCC3)c3ccccc3n2)cc1	49.7	11.2	22.4	6.9	6.1	8.5	x	x
CN(C)c1ccc(C=c2c3cc([N+](=O)[O-])ccc3n3c2cc(-c2ccccc2)[n+]3C)cc1	80.7*	61.0	68.5*	12.2	-4.4	53.4	53.4*	58.9*
CCOC(=O)Cn1cc(CN2C(C(=O)OC)CN(Cc3ccc(C)cc3)CCS2(=O)=O)nn1 (stereo not drawn)	x	x	-0.6	x	-7.8	x	x	x
O=C(CNc1cccc(S(=O)(=O)N2CCCCC2)c1)Nc1ccc(C(F)(F)F)cc1	x	9.3	37.5*	15.0	5.6	7.5	-0.9	5.4
CCN(CC)S(=O)(=O)c1ccc(NC(=O)c2ccc(OCC3CCCO3)cc2)cc1 (stereo not drawn)	1.3	18.0	61.3*	20.2	12.2	-16.4	9.2	49.4*
Cc1ccc2ccc[n+](Cc3ccccc3)c2c1	21.8	17.6	10.3	15.5	13.9	-9.9	x	x
CC(COc1ccc(C#N)cc1F)CN1CCC(C(O)(c2ccccc2)c2ccccc2)CC1 (stereo not drawn)	x	x	-3.7	x	12.2	x	x	x
O=C(Nc1ccc(Cc2ccncc2)cc1)c1ccc(S(=O)(=O)N2CCOCC2)cc1	21.1	24.9	41.4*	24.4	8.6	26.4	2.6	28.1
CCOc1ccc(CN2CCN(S(=O)(=O)c3ccc(NC(C)=O)cc3)CC2)cc1	12.9	24.9	47.8*	-27.1	24.9	20.0	-4.4	11.9
c1ccc(CCNc2ccnc3cc4ccccc4cc23)cc1	83.0*	1.5	65.3*	-1.1	-17.5	-7.4	15.1*	58.5*
C=CCN1C(=O)[C@H](CC(=O)NCCCCc2ccccc2)[C@@]2(C(=O)OCC)CCCC=C12	x	x	-4.1	x	9.2	x	x	x
COC(=O)[C@]12C[C@H](CC(=O)NCCCCc3ccccc3)C(=O)N(Cc3ccccc3)C1=C[C@H](COCc1ccccc1)O[C@@H]2C	x	x	16.2	x	20.4	x	x	x

Compound activity from PubChem.
